# ± gives the standard deviation.
# T1: HaloTag-ATRX ADD domain (163-292)
# T1 chain: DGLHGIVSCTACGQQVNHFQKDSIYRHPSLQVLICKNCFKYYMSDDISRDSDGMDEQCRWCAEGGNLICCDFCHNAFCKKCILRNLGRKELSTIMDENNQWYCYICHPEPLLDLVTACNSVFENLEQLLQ
# B1: H3 112-124 I H A Kme Rme2a V T I M P K D I (peptide)
# chain: IHAKRVTIMPKDI
# B2: H3 112-124 I H A Kme2 Rcit V T I M P K D I (peptide)
# chain: IHAKRVTIMPKDI
# B3: H3 112-124 I H A Kme2 R V T I M P K D I (peptide)
# chain: IHAKRVTIMPKDI
# B4: H3 112-124 I H A Kme3 R V T I M P Kme2 D I (peptide)
# chain: IHAKRVTIMPKDI
# B5: H3 112-124 I H A Kme2 Rme2a V T I M P K D I (peptide)
# chain: IHAKRVTIMPKDI
# B6: H3 112-124 I H A Kme2 R V T I M P Kme D I (peptide)
# chain: IHAKRVTIMPKDI
# B7: H3 112-124 I H A Kme3 R V T I M P K D I (peptide)
# chain: IHAKRVTIMPKDI
# B8: H3 112-124 I H A Kme2 R V T I M P Kme2 D I (peptide)
# chain: IHAKRVTIMPKDI
# B9: H3 112-124 I H A Kme Rme2s V T I M P K D I (peptide)
# chain: IHAKRVTIMPKDI
# B10: H3 112-124 I H A Kme3 R V T I M P Kac D I (peptide)
# chain: IHAKRVTIMPKDI
# Legend:
# Assay in all cases: peptide microarray binding signal (635 nm), min-max normalized on array (fraction of array maximum); higher = stronger binding
# Conditions in all cases: peptide region: H3 112-124
# [1] = biological target: T1, HaloTag-ATRX ADD domain (163-292)
# In short: (§1)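 Triplicate spots of histone 13-mer peptide–cellulose conjugates with a Cy3 tracer were printed on nitrocellulose and probed for 1 h at 4°C with biotin-labelled HaloTag reader fusions (10 nM to 1 μM) plus streptavidin-Alexa Fluor 647 or rabbit histone antibodies (1:10,000 to 1:2,000) plus anti-rabbit Alexa 647. An Axon GenePix 4000B read the 635 nm channel. Binding signal is the spot-triplicate mean intensity after min-max scaling within each library.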
# [2] = biological target: HaloTag-ING2 PHD (mouse Ing2 200-280)
# In short: as §1
# [3] = biological target: anti-H3K4me3 antibody ab8580
# In short: as §1
# [4] = biological target: anti-H3K9me3 antibody ab8898
# In short: as §1
# [5] = peptide modifications: H3K115me1 H3R116me2a, binder concentration: 1:2,000 dilution
# [6] = peptide modifications: H3K115me1 H3R116me2a, binder concentration: 1:10,000 dilution
# [7] = peptide modifications: H3K115me2 H3R116cit, binder concentration: 1:2,000 dilution
# [8] = peptide modifications: H3K115me2 H3R116cit, binder concentration: 1:10,000 dilution
# [9] = peptide modifications: H3K115me2, binder concentration: 1:2,000 dilution
# [10] = peptide modifications: H3K115me2, binder concentration: 1:10,000 dilution
# [11] = peptide modifications: H3K115me3 H3K122me2, binder concentration: 1:2,000 dilution
# [12] = peptide modifications: H3K115me3 H3K122me2, binder concentration: 1:10,000 dilution
# [13] = peptide modifications: H3K115me2 H3R116me2a, binder concentration: 1:2,000 dilution
# [14] = peptide modifications: H3K115me2 H3R116me2a, binder concentration: 1:10,000 dilution
# [15] = peptide modifications: H3K115me2 H3K122me1, binder concentration: 1:2,000 dilution
# [16] = peptide modifications: H3K115me2 H3K122me1, binder concentration: 1:10,000 dilution
# [17] = peptide modifications: H3K115me3, binder concentration: 1:2,000 dilution
# [18] = peptide modifications: H3K115me3, binder concentration: 1:10,000 dilution
# [19] = peptide modifications: H3K115me2 H3K122me2, binder concentration: 1:2,000 dilution
# [20] = peptide modifications: H3K115me2 H3K122me2, binder concentration: 1:10,000 dilution
# [21] = peptide modifications: H3K115me1 H3R116me2s, binder concentration: 1:2,000 dilution
# [22] = peptide modifications: H3K115me1 H3R116me2s, binder concentration: 1:10,000 dilution
# [23] = peptide modifications: H3K115me3 H3K122ac, binder concentration: 1:2,000 dilution
# [24] = peptide modifications: H3K115me3 H3K122ac, binder concentration: 1:10,000 dilution
binder,measurement,setting,value
B1,peptide microarray binding signal,"[1]; peptide modifications: H3K115me1 H3R116me2a, binder concentration: 50 nM",0.005172 ± 3.7e-05
same,peptide microarray binding signal,"[1]; peptide modifications: H3K115me1 H3R116me2a, binder concentration: 500 nM",0.0151 ± 0.00091
same,peptide microarray binding signal,"[2]; peptide modifications: H3K115me1 H3R116me2a, binder concentration: 10 nM",0.0102 ± 0.00057
same,peptide microarray binding signal,"[2]; peptide modifications: H3K115me1 H3R116me2a, binder concentration: 100 nM",0.0244 ± 0.0083
same,peptide microarray binding signal,[3]; [5],0.00434 ± 0.00096
same,peptide microarray binding signal,[3]; [6],0.00297 ± 8.7e-05
same,peptide microarray binding signal,[4]; [5],0.0064 ± 0.00053
same,peptide microarray binding signal,[4]; [6],0.00317 ± 0.00013
B2,peptide microarray binding signal,"[1]; peptide modifications: H3K115me2 H3R116cit, binder concentration: 50 nM",0.00386 ± 8.5e-05
same,peptide microarray binding signal,"[1]; peptide modifications: H3K115me2 H3R116cit, binder concentration: 500 nM",0.008 ± 0.00037
same,peptide microarray binding signal,"[2]; peptide modifications: H3K115me2 H3R116cit, binder concentration: 10 nM",0.0196 ± 0.00092
same,peptide microarray binding signal,"[2]; peptide modifications: H3K115me2 H3R116cit, binder concentration: 100 nM",0.0271 ± 0.0013
same,peptide microarray binding signal,[3]; [7],0.00257 ± 8.7e-05
same,peptide microarray binding signal,[3]; [8],0.00211 ± 6.7e-05
same,peptide microarray binding signal,[4]; [7],0.00118 ± 5.6e-05
same,peptide microarray binding signal,[4]; [8],0.00133 ± 4e-05
B3,peptide microarray binding signal,"[1]; peptide modifications: H3K115me2, binder concentration: 50 nM",0.0058 ± 7e-05
same,peptide microarray binding signal,"[1]; peptide modifications: H3K115me2, binder concentration: 500 nM",0.012 ± 0.0003
same,peptide microarray binding signal,"[2]; peptide modifications: H3K115me2, binder concentration: 10 nM",0.0144 ± 0.00078
same,peptide microarray binding signal,"[2]; peptide modifications: H3K115me2, binder concentration: 100 nM",0.0293 ± 0.0017
same,peptide microarray binding signal,[3]; [9],0.00506 ± 0.00089
same,peptide microarray binding signal,[3]; [10],0.00588 ± 0.00054
same,peptide microarray binding signal,[4]; [9],0.00495 ± 0.00045
same,peptide microarray binding signal,[4]; [10],0.00479 ± 0.00031
B4,peptide microarray binding signal,"[1]; peptide modifications: H3K115me3 H3K122me2, binder concentration: 50 nM",0.00464 ± 6.3e-05
same,peptide microarray binding signal,"[1]; peptide modifications: H3K115me3 H3K122me2, binder concentration: 500 nM",0.009477 ± 4.6e-05
same,peptide microarray binding signal,"[2]; peptide modifications: H3K115me3 H3K122me2, binder concentration: 10 nM",0.0436 ± 0.0022
same,peptide microarray binding signal,"[2]; peptide modifications: H3K115me3 H3K122me2, binder concentration: 100 nM",0.0676 ± 0.0025
same,peptide microarray binding signal,[3]; [11],0.0196 ± 0.00059
same,peptide microarray binding signal,[3]; [12],0.0182 ± 0.0013
same,peptide microarray binding signal,[4]; [11],0.0246 ± 0.0043
same,peptide microarray binding signal,[4]; [12],0.00894 ± 0.00038
B5,peptide microarray binding signal,"[1]; peptide modifications: H3K115me2 H3R116me2a, binder concentration: 50 nM",0.00392 ± 0.00012
same,peptide microarray binding signal,"[1]; peptide modifications: H3K115me2 H3R116me2a, binder concentration: 500 nM",0.0121 ± 0.00062
same,peptide microarray binding signal,"[2]; peptide modifications: H3K115me2 H3R116me2a, binder concentration: 10 nM",0.013 ± 0.0011
same,peptide microarray binding signal,"[2]; peptide modifications: H3K115me2 H3R116me2a, binder concentration: 100 nM",0.015 ± 0.0041
same,peptide microarray binding signal,[3]; [13],0.00655 ± 0.00081
same,peptide microarray binding signal,[3]; [14],0.00291 ± 6.6e-05
same,peptide microarray binding signal,[4]; [13],0.00612 ± 0.00057
same,peptide microarray binding signal,[4]; [14],0.00346 ± 0.00033
B6,peptide microarray binding signal,"[1]; peptide modifications: H3K115me2 H3K122me1, binder concentration: 50 nM",0.00398 ± 8.3e-05
same,peptide microarray binding signal,"[1]; peptide modifications: H3K115me2 H3K122me1, binder concentration: 500 nM",0.00852 ± 0.00012
same,peptide microarray binding signal,"[2]; peptide modifications: H3K115me2 H3K122me1, binder concentration: 10 nM",0.0224 ± 0.00092
same,peptide microarray binding signal,"[2]; peptide modifications: H3K115me2 H3K122me1, binder concentration: 100 nM",0.0286 ± 0.0023
same,peptide microarray binding signal,[3]; [15],0.0024 ± 0.00012
same,peptide microarray binding signal,[3]; [16],0.002853 ± 2.4e-05
same,peptide microarray binding signal,[4]; [15],0.0016 ± 2.9e-05
same,peptide microarray binding signal,[4]; [16],0.001441 ± 1.4e-05
B7,peptide microarray binding signal,"[1]; peptide modifications: H3K115me3, binder concentration: 50 nM",0.00549 ± 0.00022
same,peptide microarray binding signal,"[1]; peptide modifications: H3K115me3, binder concentration: 500 nM",0.0171 ± 0.00049
same,peptide microarray binding signal,"[2]; peptide modifications: H3K115me3, binder concentration: 10 nM",0.026 ± 0.0073
same,peptide microarray binding signal,"[2]; peptide modifications: H3K115me3, binder concentration: 100 nM",0.00872 ± 0.00066
same,peptide microarray binding signal,[3]; [17],0.0334 ± 0.0055
same,peptide microarray binding signal,[3]; [18],0.0596 ± 0.027
same,peptide microarray binding signal,[4]; [17],0.0319 ± 0.041
same,peptide microarray binding signal,[4]; [18],0.0536 ± 0.0037
B8,peptide microarray binding signal,"[1]; peptide modifications: H3K115me2 H3K122me2, binder concentration: 50 nM",0.003981 ± 1.6e-05
same,peptide microarray binding signal,"[1]; peptide modifications: H3K115me2 H3K122me2, binder concentration: 500 nM",0.00729 ± 0.00043
same,peptide microarray binding signal,"[2]; peptide modifications: H3K115me2 H3K122me2, binder concentration: 10 nM",0.0277 ± 0.0045
same,peptide microarray binding signal,"[2]; peptide modifications: H3K115me2 H3K122me2, binder concentration: 100 nM",0.0324 ± 0.0023
same,peptide microarray binding signal,[3]; [19],0.00387 ± 0.0014
same,peptide microarray binding signal,[3]; [20],0.00382 ± 0.00021
same,peptide microarray binding signal,[4]; [19],0.0021 ± 6.7e-05
same,peptide microarray binding signal,[4]; [20],0.002076 ± 1.9e-05
B9,peptide microarray binding signal,"[1]; peptide modifications: H3K115me1 H3R116me2s, binder concentration: 50 nM",0.00257 ± 2.3e-05
same,peptide microarray binding signal,"[1]; peptide modifications: H3K115me1 H3R116me2s, binder concentration: 500 nM",0.00552 ± 0.00018
same,peptide microarray binding signal,"[2]; peptide modifications: H3K115me1 H3R116me2s, binder concentration: 10 nM",0.004 ± 0.00015
same,peptide microarray binding signal,"[2]; peptide modifications: H3K115me1 H3R116me2s, binder concentration: 100 nM",0.00716 ± 0.00083
same,peptide microarray binding signal,[3]; [21],0.000906 ± 2.8e-05
same,peptide microarray binding signal,[3]; [22],0.00137 ± 1.3e-05
same,peptide microarray binding signal,[4]; [21],0.00156 ± 0.00014
same,peptide microarray binding signal,[4]; [22],0.00127 ± 1.3e-05
B10,peptide microarray binding signal,"[1]; peptide modifications: H3K115me3 H3K122ac, binder concentration: 50 nM",0.00408 ± 6.9e-05
same,peptide microarray binding signal,"[1]; peptide modifications: H3K115me3 H3K122ac, binder concentration: 500 nM",0.00905 ± 0.0013
same,peptide microarray binding signal,"[2]; peptide modifications: H3K115me3 H3K122ac, binder concentration: 10 nM",0.0419 ± 0.0077
same,peptide microarray binding signal,"[2]; peptide modifications: H3K115me3 H3K122ac, binder concentration: 100 nM",0.0725 ± 0.024
same,peptide microarray binding signal,[3]; [23],0.0222 ± 0.0067
same,peptide microarray binding signal,[3]; [24],0.0228 ± 0.0068
same,peptide microarray binding signal,[4]; [23],0.0259 ± 0.0045
same,peptide microarray binding signal,[4]; [24],0.0117 ± 0.0018

# From the supplement of paper PMC4022240
